Bioassay records as filed in PubChem.
HP1b binding inh: HP1-beta chromodomain-methylated histone interaction inhibition | P83916 | AlphaScreen HP1-beta / biotin-H3K9me3 peptide binding | Potency, µM (top dose mostly 114 µM), without a hit: at the top dose activity change, negative = inhibition, hits mostly inhibitors | 0.56% of 390,000 active | AID 540317; further: nearly all actives have a fitted effect of over 70% in size
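AlphaScreen: HP1-beta (50 nM) preformed 30 min with biotin-H3(1-18)K9me3 peptide (50 nM) in PBS pH 7.4, 0.01% Tween-20. Compound added for 30 min at RT, then streptavidin donor/nickel chelate acceptor beads (10 ug/mL) for 30 min.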
JMJD2A Tudor inh: blocks the human JMJD2A Tudor domain | O75164 | AlphaScreen JMJD2A-Tudor / H3K4me3 peptide binding | Potency, µM (titrated, usually from 114 µM), inactives show at the top dose activity change, negative = inhibition, most hits filed as inhibitors | 4.4% of 390,000 active | AID 504339; further: on the % scale 0 is the no-effect control and ±100 the full control effect; nearly all actives have a fitted effect of over 50% in size
Target sequence (O75164 whole entry, looked up, the tested form may be a part): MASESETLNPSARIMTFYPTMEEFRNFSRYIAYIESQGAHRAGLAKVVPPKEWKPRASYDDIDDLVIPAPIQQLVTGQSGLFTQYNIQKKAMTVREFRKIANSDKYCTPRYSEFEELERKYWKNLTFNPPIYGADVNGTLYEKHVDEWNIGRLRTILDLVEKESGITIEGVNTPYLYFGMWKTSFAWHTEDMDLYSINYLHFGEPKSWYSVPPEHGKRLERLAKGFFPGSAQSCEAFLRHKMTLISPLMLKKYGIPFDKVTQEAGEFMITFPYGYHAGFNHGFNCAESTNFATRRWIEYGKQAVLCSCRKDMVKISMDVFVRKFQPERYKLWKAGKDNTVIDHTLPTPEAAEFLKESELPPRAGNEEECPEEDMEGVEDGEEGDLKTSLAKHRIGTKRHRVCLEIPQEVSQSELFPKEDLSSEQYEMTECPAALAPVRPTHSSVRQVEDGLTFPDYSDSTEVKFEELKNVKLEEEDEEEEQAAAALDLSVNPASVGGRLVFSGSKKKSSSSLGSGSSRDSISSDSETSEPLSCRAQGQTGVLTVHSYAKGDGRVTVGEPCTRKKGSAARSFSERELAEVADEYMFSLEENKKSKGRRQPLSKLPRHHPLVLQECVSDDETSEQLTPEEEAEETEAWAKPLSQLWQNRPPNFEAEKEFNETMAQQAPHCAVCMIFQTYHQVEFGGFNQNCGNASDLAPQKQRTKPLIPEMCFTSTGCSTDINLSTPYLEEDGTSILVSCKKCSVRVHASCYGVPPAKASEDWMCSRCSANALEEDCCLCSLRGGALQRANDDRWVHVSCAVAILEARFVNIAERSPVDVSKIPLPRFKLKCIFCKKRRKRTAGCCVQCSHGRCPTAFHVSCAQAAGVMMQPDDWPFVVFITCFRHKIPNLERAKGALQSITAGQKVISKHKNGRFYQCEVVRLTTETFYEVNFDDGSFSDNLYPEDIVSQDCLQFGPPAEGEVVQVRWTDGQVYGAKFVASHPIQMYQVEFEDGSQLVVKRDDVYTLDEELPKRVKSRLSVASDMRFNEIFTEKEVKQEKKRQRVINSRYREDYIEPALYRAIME
G9a block: G9a (human) methyltransferase inhibition | Potency, µM (top dose mostly 102 µM), without a hit: at the top dose activity, negative = inhibition, most hits filed as inhibitors | AID 504332 | G9a H3K9 monomethylation, AlphaScreen, 2 h | Q96KQ7 | 8.8% of 350,000 active; further: on the % scale 0 is the no-effect control and ±100 the full control effect; nearly all actives have a fitted effect of over 75% in size
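Compounds were preincubated with 20 nM G9a for 15 min, after which biotinylated H3K9 peptide (500 nM) and SAM (20 uM) started a 2 h room-temperature reaction. Monomethylated product was quantified by antibody-based AlphaScreen chemiluminescence.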
Sfp inh: inhibitors of Bacillus subtilis Sfp phosphopantetheinyl transferase | 3.5% of 310,000 active | Potency, µM, for the others: largest response in the series, negative = inhibition, hits mostly inhibitors | Biochemical Sfp PPTase activity, qHTS | AID 1490;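 further: the enzyme is Sfp with the accession as filed and its product quenches rhodamine fluorescence; 0% = enzyme reaction without inhibitor and -100% = no enzyme wells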
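Reaction rates are the 30-min fluorescence difference (ex 525, em 598 nm) in wells containing 15 nM Sfp, 5 uM rhodamine-CoA and 12.5 uM BHQ-2-YbbR at pH 7.6 with 10 mM MgCl2.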
BAZ2B block: blocks human BAZ2B | 4.4% of 360,000 active | AlphaScreen BAZ2B-H3K14Ac peptide displacement | AID 504333 | Potency, µM (series often up to 114 µM), without a hit: at the top dose activity change, negative = inhibition, most hits filed as inhibitors | Q9UIF8; further: on the % scale 0 is the no-effect control and ±100 the full control effect; nearly all actives have a fitted effect of over 60% in size
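AlphaScreen luminescence quantifies BAZ2B engagement of H3K14Ac peptide; the protein and biotinylated peptide are both at 50 nM final, buffer PBS pH 7.4 with 0.01% Tween-20, all steps at room temperature.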
Starred values were filed as active, the others as inactive; ? = inconclusive; nt = no result given; [ ] = remark or other dose. The list is not random: actives were taken first. Their share in the collection is about 12%. The call rests on the fitted dose curve; in most records, active means well fitted curve in the direction sought with a large enough effect; inconclusive means small, poorly fitted or top-dose-only effect, or another doubt; inactive means no such curve, though single readings can be large; an effect the other way counts as inactive or inconclusive. Potency means the concentration at half of the fitted maximal effect.

SMILES	HP1b binding inh	JMJD2A Tudor inh	G9a block	Sfp inh	BAZ2B block
CCc1cc(-c2n[nH]c(=S)n2Cc2ccccc2)cs1	-5%	56µM*	?	-24%	-24%
Cc1nn(CCC(=O)NNC(=S)Nc2ccc(F)cc2)c(C)c1Br	20%	-11%	?	8%	6%
COc1ccc(-c2cc(C(F)(F)F)nc(SCC(=O)NCc3ccc(Cl)cc3)n2)cc1	17%	-12%	4%[59 µM]	nt	4%
COc1ccc(CCN(C)CCCN2CC(c3ccccc3)CC2=O)cc1OC (stereo unspecified)	-9%	25µM*	50µM*	-19%	?
CCOC(=O)c1cc(CC)sc1NC(=O)C(c1ccccc1)c1ccccc1	55%	24%	65%	8%	10%
O=C(O)C1=NN(c2ccccc2)C(=O)CC1	29%	-3%	-2%	8%	?
CCc1ccc(C2=NNC(=Nc3cccc(S(=O)(=O)N(C)C)c3)SC2)cc1	4%	-22%	1%[59 µM]	71µM*	-36%
C#CCCCO/N=C1/C[C@@H](O)[C@@H](O)[C@@H]2[C@H]3C(=O)N(c4ccc(F)cc4F)C(=O)[C@@H]3CC[C@H]12	nt	nt	nt	7%	nt
O=C(N/N=C/c1cccc(O)c1)c1ccc(-n2cnnn2)cc1	59%	-12%	8%	nt	8%
Cc1ccc(S(=O)(=O)NCC(=O)OCC(=O)NCc2ccc3c(c2)OCO3)cc1	-3%	-16%	56µM*	nt	12%
CCN(CC)S(=O)(=O)c1cc(NC(=O)c2ccc3c(c2)NC(=O)C(C)S3)ccc1C (stereo unspecified)	?	-30%	1µM*	nt	-2%
CCOC(=O)c1ccc(NC(=S)N(CCCN2CCCC2)Cc2ccco2)cc1	-2%	-25%	56µM*	-13%	-35%
N#CC(Sc1ccccn1)c1ccc(Cl)cc1 (stereo unspecified)	13%	-6%[11.4 µM]	7.9µM*	28µM*	7%
Cc1[nH]c(=O)nc(NN=Cc2ccc(Cl)cc2)c1C(=O)Nc1ccc(Cl)cc1	32%	-18%	nt	nt	nt
N#CCc1nn2c3c(cnc2c1C#N)C(=O)CCC3	-13%	-22%	45µM*	-18%	-27%
Cc1ccc(NC(=O)c2sccc2SCc2cccc(C(F)(F)F)c2)cc1	144%	52%	25µM*	4%	52%
CCCN(C/C=C/I)C1CCc2cccc(O)c2C1 (stereo unspecified)	nt	nt	-44%[59 µM]	-13%	nt
COCCN(C(=O)COC(=O)CNC(=O)c1ccc(C)cc1)c1c(N)n(Cc2ccccc2)c(=O)[nH]c1=O	59%	3%	nt	nt	nt
CC(C)C1=C2OC(N)=C(C#N)C(C#N)=C2C(C)CC1 (stereo unspecified)	34%	-3%	?	79µM*	-33%
CCOC(=O)CN1NC2(CCCCC2)NC1=S	-20%	18µM*	?	28µM*	-6%
COc1ccc(OC)c(NC(=O)c2oc(=O)c3ccccc3c2-c2ccccc2)c1	29%	-21%	-10%[59 µM]	nt	-21%
O=C(CSc1nc(-c2ccccc2)no1)N1CCN(c2ccccc2F)CC1	35%	20µM*	5%[59 µM]	nt	9%
O=C(NNS(=O)(=O)c1ccc(F)cc1)c1cccc(O)c1	12%	25µM*	nt	0%	8%
CCOc1ccc(NC(=S)NNC(=O)c2ccc(Br)cc2)cc1	0%	?	35µM*	18%	-38%
COc1ccc(S(=O)(=O)N(Cc2nc(-c3ccccc3)no2)C2CCCCC2)cc1	52%	9%	20%[59 µM]	nt	8%
SMILES	HP1b binding inh	JMJD2A Tudor inh	G9a block	Sfp inh	BAZ2B block
CC(=O)c1ccc(N/N=C2/CCCNC2=O)cc1	36%	-30%	25%	16%	-2%
COCCN1C(=O)C(O)=C(C(C)=O)C1c1ccc(OC)c(OC)c1 (stereo unspecified)	11%	16µM*	45µM*	-11%	?
Cc1cc(C(F)(F)F)n(-c2nc(C(=O)NN)cs2)n1	23%	-4%	-8%	1%	-12%
O=C(NNC(=S)NC(=O)c1ccccc1[N+](=O)[O-])c1ccccc1	30%	-3%	?	16%	11%
O=C(O)c1cccc(Cl)n1	11%	-1%[11.4 µM]	40µM*	-3%	-22%
Cc1ccc(OCC(=O)NNC(=O)c2cc(C)[nH]n2)cc1	15%	?	-14%[59 µM]	14%	2%
CCC(=O)Oc1ccc2c(c1)O/C(=C\c1ccco1)C2=O	?	-30%	50µM*	-13%	?
COc1ccc(/C=N/OCC(=O)Nc2nc3ccccc3s2)cc1OC	-1%	50µM*	7%	-3%	-2%
O=C(c1cc(-c2ccc(F)cc2)nc2ccccc12)N1CCC1	33%	-1%	nt	nt	nt
O=c1ccc2c(OCCCCOc3ccccc3)c3ccoc3cc2o1	nt	nt	nt	-7%	nt
O=C(c1cccs1)N1CCC(Cc2ccccc2)CC1	33%	5%	16%[59 µM]	4%	14%
CC(C)c1ccc2occ(-c3nn[nH]n3)c(=O)c2c1	-3%	18µM*	?	-15%	56µM*
CC(C)(C)NC(=S)NNC(=O)c1ccc2ncccc2c1	19%	-15%	7%[59 µM]	2%	1%
COc1ccc(-c2nc3ccc(NC(=O)CO)cc3c(=O)n2Cc2cccc(Cl)c2)cc1COc1ccc(NC(C)=O)cc1	-17%	56µM*	nt	nt	nt
Cc1nc(-c2ccc(Cl)cc2)sc1C1(C)CC(c2cccnc2)=NO1 (stereo unspecified)	28%	-27%	-48%[59 µM]	56µM*	1%
CCCC(=O)OC1(C(=O)CO)CCC2C3CCC4=CC(=O)CCC4(C)C3C(O)CC21C (stereo unspecified)	nt	nt	20%[59 µM]	24%	nt
O=C(Cn1cc(CNCc2ccccc2)nn1)Nc1cc(C(F)(F)F)ccc1Cl	nt	-9%	nt	nt	nt
O=C1/C(=C/c2cccnc2)Oc2cc(OS(=O)(=O)c3ccc(Cl)cc3)ccc21	14%	-15%	-17%	-4%	?
COc1ccc(-n2nc3c(N)n[nH]c3cc2=O)cc1	30%	-10%	50µM*	-11%	-17%
Cc1nc(NCc2ccccc2)sc1C(=O)Nc1ccccc1	20%	-23%	50µM*	6%	?
Cc1nnc(SCC(=O)c2ccc(S(=O)(=O)N3CCOCC3)cc2)n1-c1ccccc1	-7%	?	?	32µM*	-4%
CCOC(=O)C1=C(C)OC(N)=C(C#N)C1c1cc(C)sc1C (stereo unspecified)	29%	-11%	nt	5%	-26%
CSc1nnc(NC(=O)c2cc(=O)c3cc(C)c(C)cc3o2)s1	40%	7%	4%[59 µM]	nt	-18%
Cc1occc1-c1nnc(SCC(=O)N2CCOCC2)n1CC(C)C	20%	15%	-11%[59 µM]	5%	9%
